# Experiments:
# Test in all cases: DAPPL (digital affinity profiling via proximity ligation, sequencing); 10 mM Tris-HCl pH 7.5, 50 mM NaCl, 1 mM DTT, 4% glycerol, room temperature, 30 min; GST-TFs on glutathione beads, 16-mer random dsDNA library, 0.1% formaldehyde crosslink after washing; high values mean tight binding
# FLI1 = target: T1, FLI1 (Homo sapiens, UniProt Q01543 1-452); conditions: protein: recombinant; tags: N-terminal GST; dsDNA, one strand shown
# T1 sequence: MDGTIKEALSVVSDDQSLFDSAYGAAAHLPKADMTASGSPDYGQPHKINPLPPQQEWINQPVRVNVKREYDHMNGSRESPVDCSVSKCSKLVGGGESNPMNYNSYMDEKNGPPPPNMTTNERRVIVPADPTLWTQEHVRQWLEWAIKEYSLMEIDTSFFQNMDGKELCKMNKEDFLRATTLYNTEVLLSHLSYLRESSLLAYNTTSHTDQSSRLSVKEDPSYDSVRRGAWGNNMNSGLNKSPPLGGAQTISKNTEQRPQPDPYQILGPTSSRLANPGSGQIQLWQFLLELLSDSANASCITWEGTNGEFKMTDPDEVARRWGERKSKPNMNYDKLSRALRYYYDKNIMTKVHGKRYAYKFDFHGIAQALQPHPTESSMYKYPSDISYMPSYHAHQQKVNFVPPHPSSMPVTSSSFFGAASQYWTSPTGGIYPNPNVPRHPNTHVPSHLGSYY
# How it was run: (§1)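 A tag-only sample was pooled with DNA-barcoded human transcription factors that had been expressed in yeast as GST fusions and captured on glutathione beads. The pools were incubated for 30 min at room temperature with 200 nmole of a random double-stranded 16-mer DNA library in Tris/NaCl/DTT/glycerol buffer, then washed, crosslinked with 0.1% formaldehyde, proximity-ligated (BsaI/T4 ligase, 1 h, 37 °C), PCR-amplified and sequenced on an Illumina NextSeq500. Binding signal is each hexamer's read frequency for a factor divided by its frequency for the tag-only sample.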
# ELK1 = target: T2, ELK1 (Homo sapiens, UniProt P19419 1-428); conditions: protein: recombinant; tags: N-terminal GST; dsDNA, one strand shown
# T2 sequence: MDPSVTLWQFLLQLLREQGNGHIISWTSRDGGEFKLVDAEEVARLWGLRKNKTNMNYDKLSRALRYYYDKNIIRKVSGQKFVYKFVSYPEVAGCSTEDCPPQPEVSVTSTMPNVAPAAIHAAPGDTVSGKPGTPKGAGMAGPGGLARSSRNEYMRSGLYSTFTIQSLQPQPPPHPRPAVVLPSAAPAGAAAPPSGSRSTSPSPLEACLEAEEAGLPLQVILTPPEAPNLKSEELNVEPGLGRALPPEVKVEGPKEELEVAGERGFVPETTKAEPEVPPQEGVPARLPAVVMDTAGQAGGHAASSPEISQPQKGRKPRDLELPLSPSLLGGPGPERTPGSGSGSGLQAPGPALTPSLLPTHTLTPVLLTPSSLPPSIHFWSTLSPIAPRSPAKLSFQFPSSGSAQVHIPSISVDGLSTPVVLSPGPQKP
# How it was run: as §1
# GABPA = target: T3, GABPA (Homo sapiens, UniProt Q06546 1-454); conditions: protein: recombinant; tags: N-terminal GST; dsDNA, one strand shown
# T3 sequence: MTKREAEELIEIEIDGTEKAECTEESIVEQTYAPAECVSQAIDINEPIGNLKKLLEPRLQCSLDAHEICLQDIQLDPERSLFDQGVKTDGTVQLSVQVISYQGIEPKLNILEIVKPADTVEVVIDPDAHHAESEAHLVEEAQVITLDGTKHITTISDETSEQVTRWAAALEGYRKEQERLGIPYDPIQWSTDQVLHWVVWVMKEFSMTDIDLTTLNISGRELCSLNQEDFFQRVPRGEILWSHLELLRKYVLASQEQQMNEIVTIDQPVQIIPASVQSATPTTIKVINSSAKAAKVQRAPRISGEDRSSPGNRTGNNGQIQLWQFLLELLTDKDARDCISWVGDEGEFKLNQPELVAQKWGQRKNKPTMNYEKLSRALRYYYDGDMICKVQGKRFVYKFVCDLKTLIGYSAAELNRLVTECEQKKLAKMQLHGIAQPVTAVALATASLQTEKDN
# How it was run: as §1
# ERG = target: T4, ERG (Homo sapiens, UniProt P11308 1-479); conditions: protein: recombinant; tags: N-terminal GST; dsDNA, one strand shown
# T4 sequence: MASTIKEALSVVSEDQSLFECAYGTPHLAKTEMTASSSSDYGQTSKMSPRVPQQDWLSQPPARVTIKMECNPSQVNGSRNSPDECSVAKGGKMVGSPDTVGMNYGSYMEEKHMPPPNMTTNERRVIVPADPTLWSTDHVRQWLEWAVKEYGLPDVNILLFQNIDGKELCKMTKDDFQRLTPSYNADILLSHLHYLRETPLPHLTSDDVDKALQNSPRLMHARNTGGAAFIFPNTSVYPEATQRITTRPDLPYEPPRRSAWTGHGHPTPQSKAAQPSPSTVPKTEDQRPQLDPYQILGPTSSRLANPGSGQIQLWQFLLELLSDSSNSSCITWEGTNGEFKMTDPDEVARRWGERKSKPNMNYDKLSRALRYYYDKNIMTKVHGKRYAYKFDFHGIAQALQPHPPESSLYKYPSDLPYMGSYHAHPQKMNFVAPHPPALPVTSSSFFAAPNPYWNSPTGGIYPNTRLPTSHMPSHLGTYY
# How it was run: as §1
# ELF1 = ELF1 (Homo sapiens, UniProt P32519 1-619); conditions: protein: recombinant; tags: N-terminal GST; dsDNA, one strand shown
# How it was run: as §1
# EHF = target: T5, EHF (Homo sapiens, UniProt Q9NZC4 1-300); conditions: protein: recombinant; tags: N-terminal GST; dsDNA, one strand shown
# T5 sequence: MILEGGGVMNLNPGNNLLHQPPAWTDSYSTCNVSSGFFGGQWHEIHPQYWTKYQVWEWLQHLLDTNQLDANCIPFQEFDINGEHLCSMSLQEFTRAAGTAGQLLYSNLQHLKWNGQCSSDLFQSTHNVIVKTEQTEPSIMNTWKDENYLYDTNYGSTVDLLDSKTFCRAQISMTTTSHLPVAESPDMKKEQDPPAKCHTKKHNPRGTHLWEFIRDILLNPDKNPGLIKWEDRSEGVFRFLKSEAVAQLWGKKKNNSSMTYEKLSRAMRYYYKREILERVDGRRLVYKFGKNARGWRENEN
# How it was run: as §1
# SPI1 = SPI1 (Homo sapiens, UniProt P17947 1-270); conditions: protein: recombinant; tags: N-terminal GST; dsDNA, one strand shown
# How it was run: as §1
# SPIB = SPIB (Homo sapiens, UniProt Q01892 1-262); conditions: protein: recombinant; tags: N-terminal GST; dsDNA, one strand shown
# How it was run: as §1
# ELK3 = target: T6, ELK3 (Homo sapiens, UniProt P41970 1-407); conditions: protein: recombinant; tags: N-terminal GST; dsDNA, one strand shown
# T6 sequence: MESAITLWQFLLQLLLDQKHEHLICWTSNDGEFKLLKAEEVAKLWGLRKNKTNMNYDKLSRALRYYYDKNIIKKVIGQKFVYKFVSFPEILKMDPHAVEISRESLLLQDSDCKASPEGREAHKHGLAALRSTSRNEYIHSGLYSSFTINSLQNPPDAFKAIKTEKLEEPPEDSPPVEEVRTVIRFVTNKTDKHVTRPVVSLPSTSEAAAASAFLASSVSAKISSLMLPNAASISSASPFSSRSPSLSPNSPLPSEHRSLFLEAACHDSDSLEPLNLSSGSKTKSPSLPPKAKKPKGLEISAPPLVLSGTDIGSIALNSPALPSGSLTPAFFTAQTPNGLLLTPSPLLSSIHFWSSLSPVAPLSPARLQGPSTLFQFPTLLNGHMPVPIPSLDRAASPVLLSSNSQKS
# How it was run: as §1
# FEV = target: T7, FEV (Homo sapiens, UniProt Q99581 1-238); conditions: protein: recombinant; tags: N-terminal GST; dsDNA, one strand shown
# T7 sequence: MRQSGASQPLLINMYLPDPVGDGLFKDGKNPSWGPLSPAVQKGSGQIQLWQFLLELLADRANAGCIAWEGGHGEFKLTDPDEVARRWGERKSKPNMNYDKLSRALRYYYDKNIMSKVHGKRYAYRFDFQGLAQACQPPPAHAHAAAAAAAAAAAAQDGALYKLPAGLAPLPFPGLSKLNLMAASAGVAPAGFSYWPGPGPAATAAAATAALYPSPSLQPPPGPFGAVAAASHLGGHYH
# How it was run: as §1
# ETV5 = ETV5 (Homo sapiens, UniProt P41161 1-510); conditions: protein: recombinant; tags: N-terminal GST; dsDNA, one strand shown
# How it was run: as §1
# HSF1 = HSF1 (Homo sapiens, UniProt Q00613 1-529); conditions: protein: recombinant; tags: N-terminal GST; chain copies: 3; dsDNA, one strand shown
# How it was run: as §1
# SPIC = target: T8, SPIC (Homo sapiens, UniProt Q8N5J4 1-248); conditions: protein: recombinant; tags: N-terminal GST; dsDNA, one strand shown
# T8 sequence: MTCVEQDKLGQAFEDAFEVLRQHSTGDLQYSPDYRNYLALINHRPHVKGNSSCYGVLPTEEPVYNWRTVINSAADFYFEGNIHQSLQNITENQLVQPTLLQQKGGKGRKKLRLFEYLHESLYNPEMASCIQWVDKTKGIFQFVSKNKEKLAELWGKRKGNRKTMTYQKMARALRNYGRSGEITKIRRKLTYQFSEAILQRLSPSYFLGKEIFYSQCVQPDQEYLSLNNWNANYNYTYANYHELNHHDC
# How it was run: as §1
# ELF4 = ELF4 (Homo sapiens, UniProt Q99607 1-663); conditions: protein: recombinant; tags: N-terminal GST; dsDNA, one strand shown
# How it was run: as §1
# ELK4 = target: T9, ELK4 (Homo sapiens, UniProt P28324-2 1-405); conditions: protein: recombinant; tags: N-terminal GST; dsDNA, one strand shown
# T9 sequence: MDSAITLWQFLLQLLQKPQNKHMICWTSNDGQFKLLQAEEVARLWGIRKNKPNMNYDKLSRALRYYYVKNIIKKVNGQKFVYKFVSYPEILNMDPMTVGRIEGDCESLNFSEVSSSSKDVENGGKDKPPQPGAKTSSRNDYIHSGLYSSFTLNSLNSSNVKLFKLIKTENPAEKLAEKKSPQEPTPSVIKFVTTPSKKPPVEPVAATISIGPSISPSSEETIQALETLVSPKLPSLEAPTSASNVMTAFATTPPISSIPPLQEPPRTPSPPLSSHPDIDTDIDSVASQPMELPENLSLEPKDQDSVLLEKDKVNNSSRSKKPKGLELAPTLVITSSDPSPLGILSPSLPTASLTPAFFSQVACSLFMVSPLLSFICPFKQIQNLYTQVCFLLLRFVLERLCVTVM
# How it was run: as §1
# ETV2 = target: T10, ETV2 (Homo sapiens, UniProt O00321 1-342); conditions: protein: recombinant; tags: N-terminal GST; dsDNA, one strand shown
# T10 sequence: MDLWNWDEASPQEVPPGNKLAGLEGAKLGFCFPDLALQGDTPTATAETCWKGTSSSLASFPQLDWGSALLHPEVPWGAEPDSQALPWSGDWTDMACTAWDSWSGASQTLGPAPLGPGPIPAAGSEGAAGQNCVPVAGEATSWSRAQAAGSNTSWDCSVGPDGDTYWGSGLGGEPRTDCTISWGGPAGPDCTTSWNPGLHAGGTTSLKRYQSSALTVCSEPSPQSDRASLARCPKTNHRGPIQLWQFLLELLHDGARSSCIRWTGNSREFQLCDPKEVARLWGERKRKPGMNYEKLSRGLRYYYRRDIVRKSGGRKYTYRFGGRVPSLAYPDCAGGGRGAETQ
# How it was run: as §1
# ELF3 = target: T11, ELF3 (Homo sapiens, UniProt P78545 1-371); conditions: protein: recombinant; tags: N-terminal GST; dsDNA, one strand shown
# T11 sequence: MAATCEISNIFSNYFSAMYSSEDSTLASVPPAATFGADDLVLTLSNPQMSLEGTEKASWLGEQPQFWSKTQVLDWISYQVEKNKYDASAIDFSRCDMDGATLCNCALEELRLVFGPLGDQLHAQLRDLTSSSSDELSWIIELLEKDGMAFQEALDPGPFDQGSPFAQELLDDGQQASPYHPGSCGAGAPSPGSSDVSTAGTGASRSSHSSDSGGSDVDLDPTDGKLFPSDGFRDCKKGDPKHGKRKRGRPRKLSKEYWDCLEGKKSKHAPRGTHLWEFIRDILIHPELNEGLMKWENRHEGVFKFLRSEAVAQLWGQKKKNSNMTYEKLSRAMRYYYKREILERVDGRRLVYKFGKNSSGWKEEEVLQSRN
# How it was run: as §1
# CRX = CRX (Homo sapiens, UniProt O43186 1-299); conditions: protein: recombinant; tags: N-terminal GST; dsDNA, one strand shown
# How it was run: as §1
# ETV1 = ETV1 (Homo sapiens, UniProt P50549 1-477); conditions: protein: recombinant; tags: N-terminal GST; dsDNA, one strand shown
# How it was run: as §1
# Sequence of SPIB (Q01892 whole entry): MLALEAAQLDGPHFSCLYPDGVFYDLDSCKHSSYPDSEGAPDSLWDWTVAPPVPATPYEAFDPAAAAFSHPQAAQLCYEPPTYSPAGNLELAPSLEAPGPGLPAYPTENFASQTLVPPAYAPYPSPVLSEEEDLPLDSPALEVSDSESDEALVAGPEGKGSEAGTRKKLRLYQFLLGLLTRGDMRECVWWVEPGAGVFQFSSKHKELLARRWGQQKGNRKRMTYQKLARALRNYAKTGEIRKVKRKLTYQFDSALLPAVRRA
# Sequence of HSF1 (Q00613 whole entry): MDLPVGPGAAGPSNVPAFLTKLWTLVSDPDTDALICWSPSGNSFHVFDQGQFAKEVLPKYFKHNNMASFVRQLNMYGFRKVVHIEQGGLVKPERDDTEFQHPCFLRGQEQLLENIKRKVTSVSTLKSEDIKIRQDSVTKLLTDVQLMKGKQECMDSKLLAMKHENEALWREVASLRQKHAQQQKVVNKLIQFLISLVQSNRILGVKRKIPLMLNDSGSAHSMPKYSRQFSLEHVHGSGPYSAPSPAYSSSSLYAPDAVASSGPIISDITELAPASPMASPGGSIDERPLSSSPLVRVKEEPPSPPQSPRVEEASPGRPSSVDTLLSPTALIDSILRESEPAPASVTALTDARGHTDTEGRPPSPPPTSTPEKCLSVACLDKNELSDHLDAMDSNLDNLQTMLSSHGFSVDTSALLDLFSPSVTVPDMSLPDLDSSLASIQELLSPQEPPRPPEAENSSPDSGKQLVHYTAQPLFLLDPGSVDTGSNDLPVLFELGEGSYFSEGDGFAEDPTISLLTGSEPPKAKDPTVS
# Sequence of ETV1 (P50549 whole entry): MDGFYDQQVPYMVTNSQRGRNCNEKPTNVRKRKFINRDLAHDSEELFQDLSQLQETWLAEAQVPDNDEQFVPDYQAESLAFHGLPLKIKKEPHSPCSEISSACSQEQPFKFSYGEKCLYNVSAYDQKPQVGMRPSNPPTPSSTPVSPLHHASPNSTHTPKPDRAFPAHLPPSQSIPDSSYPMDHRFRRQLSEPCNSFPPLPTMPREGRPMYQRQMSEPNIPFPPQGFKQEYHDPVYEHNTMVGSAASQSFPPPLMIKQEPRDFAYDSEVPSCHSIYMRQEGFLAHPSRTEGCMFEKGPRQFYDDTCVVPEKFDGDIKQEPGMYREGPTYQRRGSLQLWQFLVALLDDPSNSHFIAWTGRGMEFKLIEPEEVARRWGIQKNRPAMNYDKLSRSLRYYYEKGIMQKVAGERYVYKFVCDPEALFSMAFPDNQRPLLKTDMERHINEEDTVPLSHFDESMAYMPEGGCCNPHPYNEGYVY
# Sequence of ELF1 (P32519 whole entry): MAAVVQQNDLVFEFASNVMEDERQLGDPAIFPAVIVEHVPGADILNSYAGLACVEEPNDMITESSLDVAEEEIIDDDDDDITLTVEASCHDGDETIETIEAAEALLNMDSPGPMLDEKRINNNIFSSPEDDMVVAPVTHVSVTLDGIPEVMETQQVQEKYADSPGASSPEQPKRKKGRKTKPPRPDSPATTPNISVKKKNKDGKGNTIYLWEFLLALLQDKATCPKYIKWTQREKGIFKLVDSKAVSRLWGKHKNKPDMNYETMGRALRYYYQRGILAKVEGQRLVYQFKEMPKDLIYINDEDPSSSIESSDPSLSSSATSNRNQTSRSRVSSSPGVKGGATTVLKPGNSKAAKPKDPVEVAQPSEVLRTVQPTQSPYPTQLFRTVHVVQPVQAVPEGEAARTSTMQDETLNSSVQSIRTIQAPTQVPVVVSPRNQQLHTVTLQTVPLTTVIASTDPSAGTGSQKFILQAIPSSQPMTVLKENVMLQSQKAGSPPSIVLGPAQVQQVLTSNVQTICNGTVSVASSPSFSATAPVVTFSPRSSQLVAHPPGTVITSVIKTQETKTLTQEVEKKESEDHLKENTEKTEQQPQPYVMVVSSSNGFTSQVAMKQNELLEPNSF
# Sequence of CRX (O43186 whole entry): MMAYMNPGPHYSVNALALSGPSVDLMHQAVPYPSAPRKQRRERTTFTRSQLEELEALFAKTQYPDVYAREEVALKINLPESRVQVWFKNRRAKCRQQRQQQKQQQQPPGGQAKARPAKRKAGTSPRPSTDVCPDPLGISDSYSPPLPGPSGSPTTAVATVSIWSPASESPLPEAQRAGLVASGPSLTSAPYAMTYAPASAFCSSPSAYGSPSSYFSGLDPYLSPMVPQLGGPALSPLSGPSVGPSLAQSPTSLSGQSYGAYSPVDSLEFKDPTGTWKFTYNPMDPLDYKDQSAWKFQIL
# Sequence of ELF4 (Q99607 whole entry): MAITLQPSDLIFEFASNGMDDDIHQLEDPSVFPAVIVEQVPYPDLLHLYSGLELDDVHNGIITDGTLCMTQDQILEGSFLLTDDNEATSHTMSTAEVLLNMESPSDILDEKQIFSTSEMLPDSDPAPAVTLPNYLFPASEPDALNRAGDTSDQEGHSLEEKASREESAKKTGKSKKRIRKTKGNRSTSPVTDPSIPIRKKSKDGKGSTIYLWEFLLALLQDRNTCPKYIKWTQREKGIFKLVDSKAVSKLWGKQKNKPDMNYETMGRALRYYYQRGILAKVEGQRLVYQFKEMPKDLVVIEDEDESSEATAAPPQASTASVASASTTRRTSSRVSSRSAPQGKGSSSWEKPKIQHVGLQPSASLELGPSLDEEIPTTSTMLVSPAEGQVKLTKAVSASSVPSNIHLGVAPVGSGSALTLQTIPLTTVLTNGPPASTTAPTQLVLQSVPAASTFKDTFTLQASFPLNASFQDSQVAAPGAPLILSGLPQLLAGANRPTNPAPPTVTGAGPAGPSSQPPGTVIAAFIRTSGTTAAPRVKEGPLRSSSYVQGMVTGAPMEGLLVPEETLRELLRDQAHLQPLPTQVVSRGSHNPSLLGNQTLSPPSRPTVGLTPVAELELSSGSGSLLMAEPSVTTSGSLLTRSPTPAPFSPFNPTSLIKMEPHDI
# Sequence of ETV5 (P41161 whole entry): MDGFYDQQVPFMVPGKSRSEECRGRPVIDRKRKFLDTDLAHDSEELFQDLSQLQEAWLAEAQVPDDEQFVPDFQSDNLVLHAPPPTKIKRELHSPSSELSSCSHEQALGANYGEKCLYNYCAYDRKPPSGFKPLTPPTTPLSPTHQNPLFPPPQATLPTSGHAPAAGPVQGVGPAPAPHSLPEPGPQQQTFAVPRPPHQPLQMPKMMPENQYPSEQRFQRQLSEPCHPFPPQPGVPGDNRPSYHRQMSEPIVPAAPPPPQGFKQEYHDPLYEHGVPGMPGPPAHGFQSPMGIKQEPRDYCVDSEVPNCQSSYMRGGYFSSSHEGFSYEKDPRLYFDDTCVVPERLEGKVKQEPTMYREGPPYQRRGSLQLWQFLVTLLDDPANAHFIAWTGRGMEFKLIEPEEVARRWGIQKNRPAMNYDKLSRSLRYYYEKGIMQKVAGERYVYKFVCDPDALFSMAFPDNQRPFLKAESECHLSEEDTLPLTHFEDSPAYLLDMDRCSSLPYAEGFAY
sequence,measurement,setting,value
CTTTCA,binding signal,FLI1,"1.45 fold enrichment (6-mer frequency, TF over GST control)"
same,binding signal,ELK1,"1.32 fold enrichment (6-mer frequency, TF over GST control)"
same,binding signal,GABPA,"1.46 fold enrichment (6-mer frequency, TF over GST control)"
same,binding signal,ERG,"1.23 fold enrichment (6-mer frequency, TF over GST control)"
same,binding signal,ELF1,"1.41 fold enrichment (6-mer frequency, TF over GST control)"
same,binding signal,EHF,"1.3 fold enrichment (6-mer frequency, TF over GST control)"
same,binding signal,SPI1,"1.45 fold enrichment (6-mer frequency, TF over GST control)"
same,binding signal,SPIB,"1.28 fold enrichment (6-mer frequency, TF over GST control)"
same,binding signal,ELK3,"1.36 fold enrichment (6-mer frequency, TF over GST control)"
same,binding signal,FEV,"1.31 fold enrichment (6-mer frequency, TF over GST control)"
same,binding signal,ETV5,"1.26 fold enrichment (6-mer frequency, TF over GST control)"
same,binding signal,HSF1,"1.28 fold enrichment (6-mer frequency, TF over GST control)"
same,binding signal,SPIC,"1.37 fold enrichment (6-mer frequency, TF over GST control)"
same,binding signal,ELF4,"1.44 fold enrichment (6-mer frequency, TF over GST control)"
same,binding signal,ELK4,"1.54 fold enrichment (6-mer frequency, TF over GST control)"
same,binding signal,ETV2,"1.42 fold enrichment (6-mer frequency, TF over GST control)"
same,binding signal,ELF3,"1.18 fold enrichment (6-mer frequency, TF over GST control)"
same,binding signal,CRX,"1.25 fold enrichment (6-mer frequency, TF over GST control)"
same,binding signal,ETV1,"1.45 fold enrichment (6-mer frequency, TF over GST control)"
